Results: the supplement of paper PMC10105736
A number with no mark means an inactive call.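 How the source made its calls: active = MAPPIT score above the 99th percentile of random reference set scores in the same batch; inactive = at or below it.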

Tests used:
Test in all cases: MAPPIT interaction score (arbitrary units); higher = stronger binary interaction signal, active = hit call of the paper
Yif1 = conditions: MAPPIT configuration: N-N; pair source set: RRS
Trxr1 = conditions: MAPPIT configuration: N-N; pair source set: Finley_Y2H
Traf-like = conditions: MAPPIT configuration: N-N; pair source set: Curagen_low_conf
Vsx1 = conditions: MAPPIT configuration: N-C; pair source set: screen_3
TwdlW = conditions: MAPPIT configuration: N-N; pair source set: Lit-BS-16
U4-U6-60K = conditions: MAPPIT configuration: N-N; pair source set: DPIM
Tsp74F = conditions: MAPPIT configuration: N-C; pair source set: screen_3
Usp16-45 = conditions: MAPPIT configuration: N-N; pair source set: Curagen_low_conf
Xbp1 = conditions: MAPPIT configuration: N-N; pair source set: Curagen_low_conf
Vha13 = conditions: MAPPIT configuration: N-C; pair source set: screen_4
Tsp96F = conditions: MAPPIT configuration: N-C; pair source set: screen_3
ninaD = conditions: MAPPIT configuration: N-C; pair source set: screen_3
Vps51 = conditions: MAPPIT configuration: N-N; pair source set: screen_2
Vti1a = conditions: MAPPIT configuration: N-N; pair source set: Curagen_high_conf
Uba5 = conditions: pair source set: RRS
Vps24 = conditions: MAPPIT configuration: N-N; pair source set: Curagen_high_conf
Uba4 = conditions: MAPPIT configuration: N-N; pair source set: Curagen_high_conf
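Further: HEK293T cells with Epo stimulation, STAT-responsive firefly luciferase reporter, fold induction versus unstimulated cells divided by the larger fold induction of two negative controls lacking either bait or prey.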

B1: noi (protein)
chain: METLLEQQRRLHEERERLVKLMVDEHATKKPGEKERIHSEHRLKYLMELHHNSTSQLRDLYEDKDNERKAEIAALSGPNEFNEFYARLKQIKQFYKSHPAEVSVPLSVEFDEMIRVYNNPDDMSALVEFTDEEGGGRYLDLNECYELYLNLRSVEKLDYITYLMSFDHVFDIPRERKNREYRIYIETLNDYLHHFILRIQPLLDLEGELLKVELDFQRQWLMGTFPGFSIKETESALANTGAHLDLSAFSSWEELASLGLDRLKSALVALGLKCGGTLEERAQRLFSTKGKSTLDPALMAKKPSAKTASAQSREHERHKEIAQLEALLYKYADLLSEQRAATKENVQRKQARTGGERDDSDVEASESDNEDDPDADDVPYNPKNLPLGWDGKPIPYWLYKLHGLNISYNCEICGNFTYKGPKAFQRHFAEWRHAHGMRCLGIPNTAHFANVTQIEDAITLWEKLKSQKQSERWVADQEEEFEDSLGNVVNRKTFEDLKRQGLL
**Q.** B1 was tested. Which MAPPIT interaction score (Yif1) did it give?
**A.** -0.019

B2: CG7639 (protein)
chain: MPKSGRDGGASKDSKYDLSKISARVDRVNVSGLLRTHNDYVMRAADGLFKASNFQDLMLEAMSTKSYLHELGIFKDVSVHIDVSRGADASPQGYEVTFKGNEMSRMMGSAGTEIGQNEGSLRTELTIPNILGRGENISLQGSYSSTRANDLQLKFWKPFFHTRFKENRPEMSFSIFRQTDRFDISSFQTTNIGYLVDFSAHTMVGVDLTHSLQYENAIRDVGLLNKSVPFAIRDHCGPKLASLLRYSVVYDNRDGNVFPTRGIYLKSVNEYCGLGGNVAYTSSTAHGELNVPLFAGLVAQFCARVGVVKETKNTTQLPISSLFYCGGPLTLRGFKFGGAGPVVESTPIGAQSFWCTGAHLWAPLPFAGVFKNLASHFRMHFFYNIGNNNSFSTENMRSAFGMGLAVKLAERARIELNYCVPVRHQDTDRILNGFQFGIGYEFV
**Q.** B2 was tested. Which MAPPIT interaction score (Trxr1) did it give?
**A.** -0.0261

B3: Mlp84B (protein)
chain: MPSFQPIEAPKCPRCGKSVYAAEERLAGGYVFHKNCFKCGMCNKSLDSTNCTEHERELYCKTCHGRKFGPKGYGFGTGAGTLSMDNGSQFLRENGDVPSVRNGARLEPRAIARAPEGEGCPRCGGYVYAAEQMLARGRSWHKECFKCGTCKKGLDSILCCEAPDKNIYCKGCYAKKFGPKGYGYGQGGGALQSDCYAHDDGAPQIRAAIDVDKIQARPGEGCPRCGGVVYAAEQKLSKGREWHKKCFNCKDCHKTLDSINASDGPDRDVYCRTCYGKKWGPHGYGFACGSGFLQTDGLTEDQISANRPFYNPDTTSIKARDGEGCPRCGGAVFAAEQQLSKGKVWHKKCYNCADCHRPLDSVLACDGPDGDIHCRACYGKLFGPKGFGYGHAPTLVSTSGESTIQFPDGRPLAGPKTSGGCPRCGFAVFAAEQMISKTRIWHKRCFYCSDCRKSLDSTNLNDGPDGDIYCRACYGRNFGPKGVGYGLGAGALTTF
**Q.** Which MAPPIT interaction score (Traf-like) does the source give for B3 here?
**A.** -0.422

B4: Mst87F (protein)
chain: MCCGPCGPCCGPCCGPCCGPCGPCGGGCGPCYGPNVCGPCYACGPCGGCYCGYPCC
**Q.** Which MAPPIT interaction score (Vsx1) does the source give for B4 here?
**A.** 0.606

B5: RpS3 (protein)
chain: MNANLPISKKRKFVSDGIFKAELNEFLTRELAEDGYSGVEVRVTPSRTEIIIMATKTQQVLGEKGRRIRELTAMVQKRFNFETGRIELYAEKVAARGLCAIAQAESLRYKLTGGLAVRRACYGVLRYIMESGAKGCEVVVSGKLRGQRAKSMKFVDGLMIHSGDPCNDYVETATRHVLLRQGVLGIKVKVMLPYDPKNKIGPKKPLPDNVSVVEPKEEKIYETPETEYKIPPPSKPLDDLSEAKVL
**Q.** B5 was tested. Which MAPPIT interaction score (TwdlW) did it give?
**A.** -0.331

B6: CG2034 (protein)
chain: MLSNLVVTKQKVVLVIDELNRERIAPKFIGSLLHEQGQGADTIKALPTGVSLKHVATFEALIDKYANNNTGSTTDSNSTGFNVILPTLADLLCYQTPAFIFGFLNRLRRSDNVRRVFLWASPQHLQDPHADYILAGCEYLAELVLRLESDKLLSLISRKPGGGVSNRRYSCEVSKTQFKVTPLDGGLPAGASPKQPSPEAEQTTEPASSTFKIELDEDEVLARNALTLPYERTSEPSEGNIIYTPDADDDFDEEDPDEDLCI
**Q.** For B6, which MAPPIT interaction score (U4-U6-60K) is on record?
**A.** 0.24

B7: Surf4 (protein)
chain: MSIPNEYIAKTEDVAEQVIKRGKNVLPTVARLCLIATFFEDGLRMYIQWNEQREYMDMSWGCGKFLATVFVLVNLLGQLGGCGMVMARFKVDIAVGLLFFIVVLQTVAYSILWDFQFLLRNFALIGALLLVLAEARIEGRSLFAGVPSMGENKPKNFMQLAGRILLAFMFITLIRFELSVWQVIQDIIGSILMVLVVLGYKTKLSALILVALLTILNLYHNAWWTIPSYKPLRDFLKYDFFQTLSVIGGLLMIVSLGPGGVSMDEHKKKW
**Q.** With B7 as the binder, how does the MAPPIT interaction score (Tsp74F) read?
**A.** -0.232

B8: AdSS (protein)
chain: MSASATNGTHYEQLHQGRTKMYKSKVDVVLGAQWGDEGKGKVVDMLASDVDIVCRCQGGNNAGHTVVANGTEFDFHLLPSGVVNEKCVSVIGNGVVIHLPSLFDEVLKNEAKGLQHLENRLIISDRAHLVFDFHQHVDGMQEAEKGGKSLGTTKKGIGPAYSSKATRNGIRVGELLGDFNLFSEKFKSIVATHVRLFPSINVDVEAELARYKDYADKVRPYVKDTICFLHTALRNGKTILVEGANAAMLDIDFGTYPYVTSSNCSIGGVLTGLGLPPQTIGEVIGVVKAYTTRVGDGPFPTEQLNDIGDLLQTRGFEVGVTTKRKRRCGWLDIPLLKYTSLVNGYTCICLTKLDILDTLPEIKVAVAYKKPNGEKLDHFPGTIAELGNIEVEYAVLPGWQTSTEEVRNFKELPENAQSYVRLLESELSVPVRWVGVGKGRESIINVH
**Q.** For B8, which MAPPIT interaction score (Usp16-45) is on record?
**A.** 1.38

B9: Ubc2 (protein)
chain: MSSTPAAGSAAEVATSSATSNAPSAPSTTASNVSNTSQPTTAGTPQARGGRGSNANGGASGSNAGGGDEPRKEAKTTPRISRALGTSAKRIQKELAEITLDPPPNCSAGPKGDNLYEWVSTILGPPGSVYEGGVFFLDIHFSPEYPFKPPKVTFRTRIYHCNINSQGVICLDILKDNWSPALTISKVLLSICSLLTDCNPADPLVGSIATQYLQNREEHDRIARLWTKRYAT
**Q.** With B9 as the binder, how does the MAPPIT interaction score (Xbp1) read?
**A.** -0.108

B10: Vha26 (protein)
chain: MALSDADVQKQIKHMMAFIEQEANEKAEEIDAKAEEEFNIEKGRLVQQQRLKIMEYYEKKEKQVELQKKIQSSNMLNQARLKVLKVREDHVSSVLDDARKRLGEVTKNQSEYETVLTKLIVQGLFQIMEPKVILRCREVDVPLVRNVLPAAVEQYKAQINQNVELFIDEKDFLSADTCGGVELLALNGRIKVPNTLESRLDLISQQLVPEIRNALFGRNVNRKFTD
**Q.** How did the MAPPIT interaction score (Vha13) turn out when B10 was run?
**A.** 1.21

B11: Tpst (protein)
chain: MRLPYRNKKVTLWVLFGIIVITMFLFKFTELRPTCLFKVDAANELSSQMVRVEKYLTDDNQRVYSYNREMPLIFIGGVPRSGTTLMRAMLDAHPDVRCGQETRVIPRILQLRSHWLKSEKESLRLQEAGITKEVMNSAIAQFCLEIIAKHGEPAPRLCNKDPLTLKMGSYVIELFPNAKFLFMVRDGRATVHSIISRKVTITGFDLSSYRQCMQKWNHAIEVMHEQCRDIGKDRCMMVYYEQLVLHPEEWMRKILKFLDVPWNDAVLHHEEFINKPNGVPLSKVERSSDQVIKPVNLEAMSKWVGQIPGDVVRDMADIAPMLSVLGYDPYANPPDYGKPDAWVQDNTSKLKANRMLWESKAKQVLQMSSSEDDNTNTIINNSNNKDNNNNQYTINKIIPEQHSRQRQHVQQQHLQQQQQQHLQQQQHQRQQQQQQREEESESEREAEPDREQQLLHQKPKDVITIKQLPLAGSNNNNINNNINNNNNNNNIMEDPMADT
**Q.** What does the source list for B11?
**A.** MAPPIT interaction score (Tsp96F): -0.524; MAPPIT interaction score (ninaD): 0.243

B12: Dpy-30L1 (protein)
chain: MEAKTDAPISPAPTTNPPAEAGKEPNASSNAQANPTAAPGAPPSGAIAVGQSTNPVAQQQQQPAVAKKPSSETNNMPTRQYLDQTVAPVLLHGMQALARERPTDPIQFLASYLLKHSNGCDENNASAAAVDNNS
**Q.** How did the MAPPIT interaction score (Vps51) turn out when B12 was run?
**A.** 1.49

B13: spn-F (protein)
chain: MEASAAKITPMASSMSASGSTNSPSSEKMNYALQVALQTIKERCIQLQRRVASMEEENQQLREASSRSEGAPRANEIGVTGDVLSLKAQVSELQRQKEQLEEHIGMVSNENRRLWSRLSQISKDQQLNALPSSTDSRAQQNQNLVRSKTFTQHSPNPHLRQKMLSDGIKDLSLEEIALDDFGASSEELGYPYNLQKVEETTSEPDANVDAKRCLDGLQELRREAMKQQQELRSVMTLLENRIALKPCPECAQKTIKKPEMADKSLETDDSLTSELKNYESQHNGHNGTPPSQRINIIQEKIKADAADAMEKTCPMCGKQYSSQVSFNAFREHVEMHFIDDALELESENSIERQFEFVSHAVGDF
**Q.** With B13 as the binder, how does the MAPPIT interaction score (Vti1a) read?
**A.** 0.032

B14: htl (protein)
chain: MAAAWSWRASHSTITMTSGSLVVLFLLLSIWQPAVQVEGRRQMANSQEMIKDHLGARSQNKTPAITNNANQSSTSSADLDDGAADDDDNKADLPVNVSSKPYWRNPKKMSFLQTRPSGSLLTLNCHALGNPEPNITWYRNGTVDWTRGYGSLKRNRWTLTMEDLVPGDCGNYTCKVCNSLGCIRHDTQVIVSDRVNHKPILMTGPLNLTLVVNSTGSMHCKYLSDLTSKKAWIFVPCHGMTNCSNNRSIIAEDKDQLDFVNVRMEQEGWYTCVESNSLGQSNSTAYLRVVRSLHVLEAGVASGSLHSTSFVYIFVFGGLIFIFMTTLFVFYAIRKMKHEKVLKQRIETVHQWTKKVIIFKPEGGGDSSGSMDTMIMPVVRIQKQRTTVLQNGNEPAPFNEYEFPLDSNWELPRSHLVLGATLGEGAFGRVVMAEVNNAIVAVKMVKEGHTDDDIASLVREMEVMKIIGRHINIINLLGCCSQNGPLYVIVEYAPHGNLKDFLYKNRPFGRDQDRDSSQPPPSPPAHVITEKDLIKFAHQIARGMDYLASRRCIHRDLAARNVLVSDDYVLKIADFGLARDIQSTDYYRKNTNGRLPIKWMAPESLQEKFYDSKSDVWSYGILLWEIMTYGQQPYPTIMSAEELYTYLMSGQRMEKPAKCSMNIYILMRQCWHFNADDRPPFTEIVEYMDKLLQTKEDYLDVDIANLDTPPSTSDEEEDETDNLQKWCNY
**Q.** For B14, which MAPPIT interaction score (Uba5; MAPPIT configuration: N-C) is on record?
**A.** -0.924

**Q.** What about the MAPPIT interaction score (Uba5; MAPPIT configuration: N-N) of the same binder?
**A.** -0.283

B15: shrb (protein)
chain: MSFFGKMFGGKKEVAPTTGEAIQKLRETENMLIKKQEFLEAKIEDELNIARKNASKNKRVALQALKKKKRLEKQLQQIDGTLSTIEMQREALESANTNTAVLTTMKNAADALKRAHQNMDVDKVHDMMDDIAEQQDVAREISDAISNPVAFGADLDDEDLERELDELEQENFDKEIIGIPEPTPTLPEAPTEDLPEKAKEKKKATTTTAVEDDDDPDMKQLLSWSN
**Q.** B15 was tested. Which MAPPIT interaction score (Vps24) did it give?
**A.** 0.054

B16: Coa8 (protein)
chain: MNKCFRCQPRISLFQFSLPRCYAAVQPGCPPPQEKPVVGLPHKPDPKTVKCDYIGPPDAQSNLRPYVRHYGDEETRLARSLRLKRIEVEAWNTDFWTKHNKRFYEEKEDFIRLHKESGTSEVSADQMSHFYKAFLDKNWRIHIMYNISWYLKNFDILTLAAAVQLQRLLALAKRRS
**Q.** Which MAPPIT interaction score (Uba4) does the source give for B16 here?
**A.** 2.52 (active)
